Screening data deposited in PubChem BioAssay by National Center for Advancing Translational Sciences (NCATS).
Rows were chosen to be rich in hits. Some 6.1% of all compounds tested hit in one or more screens of this group.
D3 antag – qHTS of D3 Dopamine Receptor Antagonist: qHTS | D(3) dopamine receptor (Homo sapiens), P35462 | D3R cells, DiscoveRx beta-arrestin luminescence, antagonist mode; stronger effect = lower value | max response, negative = inhibition, % | 360,000 tested, 2.5% active | AID 652054, 2013; in the data active = max response below about -50%; inconclusive = no clear call, values can overlap the other calls; also: % is scaled to controls: 0 for no effect and ±100 for the full control effect
Target sequence (P35462 whole entry, looked up): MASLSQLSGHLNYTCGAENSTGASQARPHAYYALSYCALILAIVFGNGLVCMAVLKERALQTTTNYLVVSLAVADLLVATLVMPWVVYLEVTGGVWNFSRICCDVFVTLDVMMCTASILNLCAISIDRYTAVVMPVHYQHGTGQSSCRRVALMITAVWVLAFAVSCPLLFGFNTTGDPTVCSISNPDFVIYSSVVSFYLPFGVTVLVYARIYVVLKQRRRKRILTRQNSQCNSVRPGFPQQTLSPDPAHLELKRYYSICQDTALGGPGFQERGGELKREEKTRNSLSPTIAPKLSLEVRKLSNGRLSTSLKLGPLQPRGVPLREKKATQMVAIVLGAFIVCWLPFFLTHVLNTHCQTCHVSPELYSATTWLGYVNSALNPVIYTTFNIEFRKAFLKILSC
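Cells plated overnight at 1500 cells/well, then exposed to library compounds with dopamine controls for 90 minutes at 37 degrees C. DiscoveRx reagent added for 30–60 minutes at room temperature; luminescence read, quantitative HTS format.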
D1 antagonist – Antagonist of Human D 1 Dopamine Receptor: qHTS | HEK293 TREx D1 cells, calcium flux, dopamine EC80; stronger effect = lower value | D(1A) dopamine receptor (Homo sapiens), P21728 | AID 504652, 2011 | 360,000 tested, 3.2% active | activity change, negative = inhibition, % at 10 µM; in the data active = activity change below about -30%; also: % is scaled to controls: 0 for no effect and ±100 for the full control effect
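Using tetracycline-induced force-coupled D1 Hek293 cells and a calcium dye, signals were followed for 180 s after compound, then for 180 s after EC80 dopamine, to detect inhibitors.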
DRD3 agonist – qHTS of D3 Dopamine Receptor Agonist: qHTS; D3R DiscoveRx beta-arrestin cells, luminescence, 90 min; 410,000 tested, 0.58% active; max activation, %; D(3) dopamine receptor (Homo sapiens), P35462; in the data active = max activation above about 30%; also: 0% is about no effect
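Agonist-mode cell screen: cells plated at 1500/well and incubated overnight at 37 °C, then exposed to library compounds for 90 min at 37 °C. Detection reagent was added for 30–60 min at room temperature, and luminescence was read.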
D1 agonist – Allosteric Agonists of the Human D1 Dopamine Receptor: qHTS; 360,000 tested, 1% active; AID 504660, 2011; HEK293 T-REx D1 cells, calcium flux, agonist mode; activation, % at 2 µM; in the data active = activation above about 30%; also: 0% is about no effect
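Agonism was scored from calcium flux recorded over 180 s (1 read/s) after pintool compound addition, following a 10-cycle baseline. Cells were inducible force-coupled HEK293 TREx D1, plated overnight at 30 C and loaded with no-wash calcium dye.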
D1 PAM – Potentiators of Human D1 Dopamine Receptor: qHTS | potentiation, % at 10 µM | HEK293 TREx D1 cells, calcium flux, dopamine EC20 potentiation | D(1A) dopamine receptor (Homo sapiens), P21728 | 360,000 tested, 0.036% active; in the data active = potentiation above about 30%; also: 0% is about no effect
Numbers without * were called inactive; ? = inconclusive; . = no result given.

SMILES	D3 antag	D1 antagonist	DRD3 agonist	D1 agonist	D1 PAM
CN1CCN(c2nc(N)c(Br)c(Cl)n2)CC1	-69*	-34*	-2	4	-2
c1ccc(C2(N3CCCC3)CCCCC2)cc1	.	.	-22	.	.
CN1C[C@H](C(=O)N[C@]2(C)O[C@@]3(O)[C@@H]4CCCN4C(=O)[C@H](Cc4ccccc4)N3C2=O)C=C2c3cccc4[nH]cc(c34)C[C@H]21	.	.	-11	.	.
Cc1cc(C)cc(N2C(=O)NC(=O)/C(=C\c3cccn3-c3ccc(Cl)cc3)C2=O)c1	-72*	-7	-3	6	-2
CC(C)N1CCN(Cc2cccc([N+](=O)[O-])c2)CC1	?	5	-12	3	-1
O=C(NCCN1CCC(n2c(=O)[nH]c3ccccc32)CC1)c1ccc2ccccc2c1	-55*	.	-10	.	.
CC1(C)C[C@H]2C=C(C=O)[C@]3(C=O)C[C@]3(C)[C@H]2C1	?	-57*	0	2	-4
COC1=CC(=O)O[C@@H](/C=C/c2ccccc2)C1	-11	-33*	-3	-2	-5
C=CCN1CC[C@]23CCCC[C@H]2[C@H]1Cc1ccc(O)cc13	.	.	-19	.	.
CS(=O)(=O)c1ccc(C(=O)C2C(=O)CCCC2=O)c([N+](=O)[O-])c1	.	.	-9	.	.
Cc1nc2c(=O)n(C)c(=O)nc-2n(C)n1	-98*	-14	-28	1	-1
O=C(c1ccc2c(c1)N(Cc1c(F)cccc1Cl)C(=O)c1ccccc1S2)N1CCC2(CC1)OCCO2	.	5	-5	1	1
NC(=O)C1(N2CCCCC2)CCN(Cc2ccccc2)CC1	-68*	-2	-29	3	-3
COc1ccc(OCC(=O)N2CCN(CCc3ccccn3)CC2)cc1	.	-19	-7	-1	1
CCN1CCN(Cc2cc(Br)cc(Br)c2O)CC1	?	-26	-2	11	-10
COc1cc(CC(C)N)c(OC)cc1Br (stereo not drawn)	.	.	-12	.	.
CCOP(=O)(OCC)OCC	-110*	.	-90	-1	0
COc1ccc(CN2C(=O)NC(=O)/C(=C/c3ccc([N+](=O)[O-])s3)C2=O)cc1	-2	1	18	9	0
COC(=O)C1=C(c2ccc(S(C)(=O)=O)cc2)C[C@@H]2CC[C@H]1N2C(=O)N1CCC(O)CC1	17	.	33*	.	.
O=C(Cc1cccc(C(F)(F)F)c1)N1CCN(CC(=O)N2CCCC2)CC1	7	-8	-3	5	-3
COc1ccc2c(c1)c(C(=O)O)c(C)n2CC(C)C	4	3	13	3	-6
Cc1ccc2c(c1)C1CN(C)CCC1N2 (stereo not drawn)	.	.	-21	.	.
C[n+]1c2ccccc2nc2ccc(NCCO)cc21	-54*	15	-23	2	2
CN(C)CC(C(=O)Cc1ccccc1)c1ccccc1 (stereo not drawn)	-63*	.	-22	.	.
CS(=O)(=O)c1ccc(C2=C(CNC(=O)c3ccc([N+](=O)[O-])cc3)[C@H]3CC[C@@H](C2)N3Cc2ccccc2)cc1	-86*	.	-8	.	.
SMILES	D3 antag	D1 antagonist	DRD3 agonist	D1 agonist	D1 PAM
Cc1cc(C=C(C#N)C#N)ccc1N1CCCC1	-10	-6	-2	51*	-5
O=C(NCC1=C(c2cccc3ccccc23)C[C@@H]2CC[C@H]1N2Cc1ccco1)c1ccncc1	-9	.	-14	.	.
COCCNC(=O)Cn1cc(/C=C2\C(=O)NC(=O)N(c3ccccc3F)C2=O)c2ccccc21	-9	4	-10	2	-4
Oc1c(Br)c(Br)c(Br)c(Br)c1Br	-55*	.	-85	3	1
COC(=O)C1C2CC[C@@H](CC1OC(=O)c1ccccc1)N2 (stereo partly drawn)	19	.	41*	.	.
NC(Cc1cc(O)c(O)cc1O)C(=O)O (stereo not drawn)	.	8	.	1	0
O=[N+]([O-])c1cc(O)c(O)c([N+](=O)[O-])c1	16	-41*	8	-1	-2
CN[C@@H](C)[C@H](O)c1ccccc1	.	.	-10	.	.
CC(C)(C)c1cc([N+](=O)[O-])cc(C(C)(C)C)c1O	-16	-36*	-4	34*	-8
O=c1[nH]c2ccccc2n1CCCN1CCC(n2c(=O)[nH]c3cc(Cl)ccc32)CC1	-103*	.	-90	.	.
C=C1C(=O)O[C@@H]2C[C@@H](C)[C@@H]3C=CC(=O)[C@@]3(C)[C@@H](OC(=O)CC(=O)O[C@H]3[C@@H]4C(=C)C(=O)O[C@@H]4C[C@@H](C)[C@@H]4C=CC(=O)[C@]43C)[C@H]12	-110*	-3	-32	4	-4
COc1ccccc1CC(=O)N1CCN(CCc2ccccc2)CC1	-15	0	-11	4	-3
C/C=C1\CN2[C@H]3C[C@@]45c6ccccc6N(C)[C@H]4[C@@H]2CC1C3[C@H]5O (stereo partly drawn)	-63*	.	-56	.	.
Cn1c(=O)n(C)c2cc(CNCCc3ccccc3)ccc21	.	-15	-25	11	-1
C[C@H](N)C(=O)c1ccccc1	.	.	1	.	.
CC(Cc1ccccc1)NC(=O)/C=C/c1ccc(Cl)cc1 (stereo not drawn)	6	-32*	2	1	-9
CC1OC(C)OC(C)O1 (stereo not drawn)	.	.	10	.	.
CCOC(=O)[C@]12Cc3cc(Cl)ccc3[C@H]1N(C1CCCCC1)C(=O)c1cc(OC)ccc12	-123*	.	-13	.	.
O=C(OC1CCN(CCCl)CC1)C(c1ccccc1)c1ccccc1	-95*	-4	-96	3	-4
O=c1[nH]c(=O)n(Cl)c(=O)n1Cl	.	.	10	.	.
FC(F)OC(F)(F)C(F)Cl (stereo not drawn)	.	.	11	.	.
COc1ccccc1N1CCN(Cc2c(F)cccc2F)CC1	-69*	14	-31	0	-4
CCCCN1C(=O)NC(=O)C2(Cc3c(nc4c(C)cccn4c3=O)N3CCc4ccccc4C32)C1=O (stereo not drawn)	12	53	0	38*	5
O=C1OC(c2ccc(O)c(S(=O)(=O)O)c2)(c2ccc(O)c(S(=O)(=O)O)c2)c2c(Br)c(Br)c(Br)c(Br)c21	.	.	5	.	.
Cn1cnc(CCN)c1	-77*	.	-8	.	.
c1ccc(CN2CCN(Cc3ccc4ccccc4c3)CC2)cc1	-69*	-12	-15	2	-6
O=P1(Oc2ccccc2)OCCCS1 (stereo not drawn)	10	-30*	1	1	-2
COc1ccccc1N1CCN(Cc2cnc(-c3ccccc3)[nH]2)CC1	-83*	-15	-27	4	-11
